“And” between values parts separate entries of the source, which are not always exact repeats. Equal values may be shown once. The panel holds about 83,000 compounds, 20% with a hit somewhere; the sample as a whole holds those more often.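 Interpretation: 100, growth as untreated; towards 0, rising growth inhibition; 0, no net growth; 0 to -100, cell death. Compounds scoring below 10 were considered active.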 The source made the active and inactive calls.
How the values were obtained:
Experiment in all cases: NCI-60 one-dose screen, 48 h (100 = growth as untreated, 0 = no growth, -100 = all killed)
DU-145 prostate = test system: DU-145 prostate
K-562 leukemia = test system: K-562 leukemia
MALME-3M melanoma = test system: MALME-3M melanoma
MDA-MB-231 breast = test system: MDA-MB-231 breast
RXF 393 renal = test system: RXF 393 renal
SF-268 CNS = test system: SF-268 CNS
SF-295 CNS = test system: SF-295 CNS
SF-539 CNS = test system: SF-539 CNS
UACC-257 melanoma = test system: UACC-257 melanoma
M14 melanoma = test system: M14 melanoma

CC(C)(C)c1cc(NC(=O)Cc2ccc(-c3cnc4cc(-c5cnn(CCN6CCOCC6)c5)ccc4n3)cc2)no1
growth (DU-145 prostate; 10 µM): 23.7% (inactive)
growth (DU-145 prostate; 30 µM): 19.8% (inactive)
growth (K-562 leukemia; 10 µM): 2.41% (active)
growth (K-562 leukemia; 30 µM): -1.34% (active)
growth (MALME-3M melanoma; 10 µM): -5.96% (active)
growth (MALME-3M melanoma; 30 µM): -9.19% (active)
growth (MDA-MB-231 breast; 10 µM): 9.54% (active)
growth (MDA-MB-231 breast; 30 µM): 14.9% (inactive)
growth (RXF 393 renal; 10 µM unless noted): -20.5% (active)
growth (SF-268 CNS; 10 µM): 19.9% (inactive)
growth (SF-268 CNS; 30 µM): 24.7% (inactive)
growth (SF-295 CNS; 10 µM): 21.4% (inactive)
growth (SF-295 CNS; 30 µM): 15.4% (inactive)
growth (SF-539 CNS; 10 µM): -5.64% (active)
growth (SF-539 CNS; 30 µM): -9.45% (active)
growth (UACC-257 melanoma; 10 µM): 27.1% (inactive)
growth (UACC-257 melanoma; 30 µM): 31% (inactive)
growth (M14 melanoma; 10 µM unless noted): 15% (inactive)

O=C(Nc1cccc(-n2ccc3c(NC(=O)c4ccccc4)nccc32)c1)c1ccc(Cl)c(C(F)(F)F)c1
growth (DU-145 prostate; 10 µM unless noted): -36% (active) and 61.6% (inactive)
growth (K-562 leukemia; 10 µM unless noted): 2.58% (active) and 27.6% (inactive)
growth (MALME-3M melanoma; 10 µM unless noted): -35.4% (active)
growth (MDA-MB-231 breast; 10 µM unless noted): -11.2% (active) and 81.4% (inactive)
growth (RXF 393 renal; 10 µM unless noted): -89.4% (active) and 94.8% (inactive)
growth (SF-268 CNS; 10 µM unless noted): -44.1% (active)
growth (SF-295 CNS; 10 µM unless noted): -53.7% (active) and 38.4% (inactive)
growth (SF-539 CNS; 10 µM unless noted): -66% (active) and 52.8% (inactive)
growth (UACC-257 melanoma; 10 µM unless noted): 65.2% (inactive)

CCN(CC)CCCC(C)Nc1cnc(C(=O)Nc2cc(F)cc3cccnc23)cn1 (configuration not stated)
growth (DU-145 prostate; 10 µM unless noted): 63.3% (inactive) and -82.2% (active)
growth (K-562 leukemia; 10 µM unless noted): 3.95% (active) and 4.95% (active)
growth (MALME-3M melanoma; 10 µM unless noted): -8.34% (active) and -76.1% (active)
growth (MDA-MB-231 breast; 10 µM unless noted): 59.4% (inactive) and -55% (active)
growth (RXF 393 renal; 10 µM unless noted): 33.8% (inactive) and -84.4% (active)
growth (SF-268 CNS; 10 µM unless noted): 51.9% (inactive) and -92.1% (active)
growth (SF-295 CNS; 10 µM unless noted): 71.2% (inactive) and 3.03% (active)
growth (SF-539 CNS; 10 µM unless noted): 83.1% (inactive) and 8.22% (active)
growth (UACC-257 melanoma; 10 µM unless noted): 76.8% (inactive) and -12.4% (active)

CNc1ccc2nc3ccc(=[N+](C)C)cc-3sc2c1
growth (DU-145 prostate; 10 µM unless noted): 42.4% (inactive) and 7.81% (active)
growth (K-562 leukemia; 10 µM unless noted): 8.78% (active) and 22.8% (inactive)
growth (MALME-3M melanoma; 10 µM unless noted): -28.2% (active) and -24.3% (active)
growth (MDA-MB-231 breast; 10 µM unless noted): 4.03% (active) and -13.7% (active)
growth (RXF 393 renal; 10 µM unless noted): 58.3% (inactive) and 32.9% (inactive)
growth (SF-268 CNS; 10 µM unless noted): 5.13% (active) and 2.8% (active)
growth (SF-295 CNS; 10 µM unless noted): -7.68% (active) and 7.95% (active)
growth (SF-539 CNS; 10 µM unless noted): -6.95% (active) and -15.6% (active)
growth (UACC-257 melanoma; 10 µM unless noted): -22.2% (active) and -27.4% (active)

Cc1ccc(-c2noc(C)n2)cc1
growth (DU-145 prostate; 10 µM unless noted): 115% (inactive)
growth (K-562 leukemia; 10 µM unless noted): 96.1% (inactive)
growth (MALME-3M melanoma; 10 µM unless noted): 108% (inactive)
growth (MDA-MB-231 breast; 10 µM unless noted): 111% (inactive)
growth (RXF 393 renal; 10 µM unless noted): 94.2% (inactive)
growth (SF-268 CNS; 10 µM unless noted): 111% (inactive)
growth (SF-295 CNS; 10 µM unless noted): 95.2% (inactive)
growth (SF-539 CNS; 10 µM unless noted): 98.7% (inactive)
growth (UACC-257 melanoma; 10 µM unless noted): 92.9% (inactive)

O=C(c1ccc(Cl)cc1)C(NCCO)c1ccc(Cl)cc1 (configuration not stated)
growth (DU-145 prostate; 10 µM unless noted): 108% (inactive) and 109% (inactive)
growth (K-562 leukemia; 10 µM unless noted): 90.3% (inactive) and 105% (inactive)
growth (MALME-3M melanoma; 10 µM unless noted): 90.2% (inactive) and 102% (inactive)
growth (MDA-MB-231 breast; 10 µM unless noted): 96.3% (inactive) and 97.8% (inactive)
growth (RXF 393 renal; 10 µM unless noted): 94.9% (inactive) and 108% (inactive)
growth (SF-268 CNS; 10 µM unless noted): 99% (inactive) and 85.8% (inactive)
growth (SF-295 CNS; 10 µM unless noted): 96.8% (inactive) and 103% (inactive)
growth (SF-539 CNS; 10 µM unless noted): 114% (inactive) and 103% (inactive)
growth (UACC-257 melanoma; 10 µM unless noted): 100% (inactive) and 101% (inactive)

COc1ccccc1NC(=O)OCC#CCOC(=O)Nc1ccccc1OC
growth (DU-145 prostate; 10 µM unless noted): 146% (inactive) and 96.5% (inactive)
growth (K-562 leukemia; 10 µM unless noted): 75% (inactive) and 57.3% (inactive)
growth (MALME-3M melanoma; 10 µM unless noted): 96.6% (inactive)
growth (MDA-MB-231 breast; 10 µM unless noted): 102% (inactive) and 105% (inactive)
growth (RXF 393 renal; 10 µM unless noted): 102% (inactive) and 90.3% (inactive)
growth (SF-268 CNS; 10 µM unless noted): 116% (inactive) and 89.4% (inactive)
growth (SF-295 CNS; 10 µM unless noted): 105% (inactive) and 94% (inactive)
growth (SF-539 CNS; 10 µM unless noted): 99.9% (inactive) and 91.6% (inactive)
growth (UACC-257 melanoma; 10 µM unless noted): 100% (inactive) and 91.1% (inactive)

O=C(O)c1sccc1O
growth (DU-145 prostate; 10 µM): 83.1% (inactive)
growth (DU-145 prostate; 100 µM): 40.3% (inactive)
growth (K-562 leukemia; 10 µM): 60.5% (inactive)
growth (K-562 leukemia; 100 µM): 5.69% (active)
growth (MALME-3M melanoma; 10 µM): 103% (inactive)
growth (MALME-3M melanoma; 100 µM): 78.8% (inactive)
growth (MDA-MB-231 breast; 10 µM): 40.8% (inactive)
growth (MDA-MB-231 breast; 100 µM): 27.7% (inactive)
growth (RXF 393 renal; 10 µM): 84.6% (inactive)
growth (RXF 393 renal; 100 µM): 52.1% (inactive)
growth (SF-268 CNS; 10 µM): 71.6% (inactive)
growth (SF-268 CNS; 100 µM): 26% (inactive)
growth (SF-295 CNS; 10 µM): 76.6% (inactive)
growth (SF-295 CNS; 100 µM): 31.2% (inactive)
growth (SF-539 CNS; 10 µM): 85.4% (inactive)
growth (SF-539 CNS; 100 µM): 23.5% (inactive)
growth (UACC-257 melanoma; 10 µM): 85.3% (inactive)
growth (UACC-257 melanoma; 100 µM): 51.5% (inactive)
growth (M14 melanoma; 10 µM): 85.5% (inactive)
growth (M14 melanoma; 100 µM): 7.02% (active)

From PubChem BioAssay (NCI)
